Source: PubChem (National Center for Advancing Translational Sciences (NCATS))
FBPA Giardia inh: qHTS Assay for Inhibitors of Fructose-1,6-bisphosphate Aldolase from Giardia Lamblia; 290,000 compounds, 0.71% hits; AID 2451, 2010; Potency, µM (doses to about 59.6 µM), without a hit: top-dose activity, negative = inhibition, most hits filed as inhibitors; purified Giardia FBPA; A8B2U2; note: potency is the fitted concentration of half-maximal effect; nearly all actives have a fitted effect of over 55% in size
Target sequence (A8B2U2 whole entry, looked up): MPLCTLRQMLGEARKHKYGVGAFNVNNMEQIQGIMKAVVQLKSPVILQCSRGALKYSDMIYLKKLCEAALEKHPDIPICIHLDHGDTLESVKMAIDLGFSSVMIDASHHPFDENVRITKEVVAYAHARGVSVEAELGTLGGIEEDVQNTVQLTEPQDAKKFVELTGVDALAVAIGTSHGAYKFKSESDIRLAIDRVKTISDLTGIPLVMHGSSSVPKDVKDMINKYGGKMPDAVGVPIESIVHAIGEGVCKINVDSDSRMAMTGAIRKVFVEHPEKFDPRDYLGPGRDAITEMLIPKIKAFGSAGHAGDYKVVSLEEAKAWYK
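40 nM FBPA preincubated 10 min at RT with compound (up to 57.5 uM final), then substrate plus GAPDH/TPI/NAD/arsenate coupling and diaphorase/resazurin added. Fluorescence read after 20 min at RT, 525/598 nm.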
RE007 growth inh: qHTS Assay for Inhibitors of the HIV-1 protein Vpr; S. pombe RE007 Vpr strain, BacTiter-Glo ATP luminescence, 24 h; Potency, µM (series often up to 92.2 µM), inactives show at the top dose activity change, negative = less growth, actives largely listed as inhibitors; 360,000 compounds, 0.21% hits; active = well fitted falling curve with a large enough effect; inconclusive = small, poorly fitted or top-dose-only effect; inactive = no such curve, though single readings can be large or run the other way; note: potency is the fitted concentration of half-maximal effect; nearly all actives have a fitted effect of over 50% in size
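Fission yeast strain RE007, carrying one chromosomally integrated HIV-1 vpr copy, was seeded at OD 0.01 in PMG+AL medium with 23 nL pinned compound. After 24 h at 30 °C and 99% humidity, viability was read by BacTiter-Glo luminescence.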
HCMV antiviral: qHTS Assay for inhibitors of the human cytomegalovirus (HCMV). activity change, negative = inhibition, % at 57.5 µM. 410,000 compounds, 4.5% hits. HFF cells, HCMV-luciferase reporter, 72 h; active compounds read low. AID 1259415, 2018; in the data active = activity change below about -60%; inconclusive = no clear call, values can overlap the other calls; inactive = above about -39%
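Steps: HFFs plated, 16 h 37C; compounds added; HCMV-luciferase added to MOI 1 PFU/cell; 72 h 37C; OneGlo reagent, 5 min room temperature; luminescence read, normalized to controls.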
FMDV antiviral: High Throughput Screening for Foot and Mouth Disease Virus Antivirals | Potency, µM (series often up to 57.9 µM), for the others: at the top dose activity change, negative = inhibition, most hits filed as inhibitors | FMDV antiviral cell-based qHTS | AID 1159524, 2015 | 410,000 compounds, 1.2% hits; calls by dose curve; tested in HEK293T cells; note: read-out not given here; potency is the fitted concentration of half-maximal effect; nearly all actives have a fitted effect of over 45% in size
Tb PYK inh: qHTS of Trypanosoma Brucei Inhibitors | TbPYK enzyme, Kinase-Glo Plus ATP luminescence, 45 min | pyruvate kinase (Trypanosoma brucei), Q57TT1 | 410,000 compounds, 0.12% hits | Potency, µM (series often up to 76.8 µM), without a hit: at the highest dose activity, negative = inhibition, most hits filed as inhibitors | AID 624173, 2012; note: potency is the fitted concentration of half-maximal effect; nearly all actives have a fitted effect of over 50% in size
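Quantitative HTS: titrated library compounds versus trypanosomal pyruvate kinase in TEA buffer (pH 7.2) containing KCl, MgCl2, BSA and Tween-20. Reactions were initiated with ADP, 130 uM final. Kinase-Glo Plus luminescence was read after 45 min at RT.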
Sm TGR inh: qHTS Assay for the Inhibitors of Schistosoma Mansoni Peroxiredoxins. Schistosoma mansoni thioredoxin glutathione reductase (TGR), Q962Y6. purified TGR, DTNB reduction, TNB absorbance 405 nm. Potency, µM (top dose mostly 114 µM), for inactives: top-dose activity change, negative = inhibition, most hits filed as inhibitors. 360,000 compounds, 3% hits; note: potency is the fitted concentration of half-maximal effect; nearly all actives have a fitted effect of over 60% in size
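First, TGR (20 nM dispensed) and NADPH were mixed with compound. Second, a 15 min room-temperature incubation followed. Third, further NADPH and then DTNB were added to start the reaction. Finally, TNB absorbance was monitored kinetically.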
Numbers without * were called inactive; ? = inconclusive; . = no result shown; [ ] = dose if it differs, or a comment. In the library only some 7.7% were active in any assay of this set; here they are far more common. Unless noted, calls come from the whole dose curve; as a rule, active = well fitted curve in the direction sought with a large enough effect; inconclusive = small, poorly fitted or top-dose-only effect, or another doubt; inactive = no such curve, though single readings can be large; an effect the other way counts as inactive or inconclusive. % is set by controls: 0 for no effect and ±100 for the full control effect.

SMILES	FBPA Giardia inh	RE007 growth inh	HCMV antiviral	FMDV antiviral	Tb PYK inh	Sm TGR inh
CC(=O)c1cccc(NC(=O)c2ccc(-c3ccccc3[N+](=O)[O-])o2)c1	10µM*	-4%	82	-60%	-7%	-8%
NC[C@@H]1O[C@@H](O[C@H]2[C@H](O)[C@H](O[C@@H]3O[C@H](CO)[C@@H](O)[C@H](N)[C@@H]3O)[C@@H](N)C[C@H]2N)[C@H](N)C[C@@H]1O	3%[21.7 µM]	.	.	.	-4%[33.2 µM]	.
O=C(c1cccc(Cl)c1)N1c2ncnn2C2(CCCCC2)[C@@H]2CCCC[C@@H]21	.	.	-2	?	0%	1%
CCN1C(=S)SC(=O)C1=C1C=C(C)N(CCO)C(C)=C1	-24%	15%	-68*	.	6%	62%[11.4 µM]
COc1ccccc1NC(=O)CSc1nnc(-c2ccccn2)n1Cc1ccco1	2%	-11%	-5	-3%	0%	40µM*
O=[N+]([O-])c1cc2c(cc1/C=N/n1c(-c3ccccc3)n[nH]c1=S)OCO2	5%	-1%	-100*	-7%	?	9%
Cc1ccc(C)c(N2CCN(C(=O)c3cn(CC(C)C)c(=O)c4c3c3ccccc3n4C)CC2)c1	.	.	9	?	0%	3%
N#CCCn1c(=O)c(-c2ccc(F)cc2)nc2cnc(Oc3ccccc3)nc21	7%	.	.	-3%	3%	.
COc1ccccc1NC(=O)CSc1nnc(-c2ccco2)o1	-2%	25%	34	9%	6%	4%
CCCc1c(-c2ccc(Cl)cc2)ncn1CCc1ccccc1OC	.	-22%	-61*	28µM*	3%	.
O=C(CSC1=NNC(c2ccccn2)S1)Nc1cccc(Cl)c1 (stereo not given)	-13%	3%	-78*	13%	-11%	-27%
COc1ccc(CNCCSc2nnnn2-c2ccccc2)c(OC)c1	.	.	-5	-6%	2%	-4%
O=C1NCCCC2c3cc(O)c4ccccc4c3OC12N1CCCCC1 (stereo not given)	0.56µM*	.	?	.	.	2µM*
CC(NC(=O)CSc1ncn[nH]1)c1ccc(Cl)cc1Cl (stereo not given)	-8%	16%	-61*	-10%	-5%	-23%
CCOc1ccc(-c2nnc(SCC(=O)Nc3ccc4c(c3)c3ccccc3n4CC)n2N)cc1	-8%	24%	-61*	-23%	0%	6%
S=C(NCC1(c2ccccc2)CCCC1)Nc1ccccc1	6%	-13%	-97*	0%	2%	-7%
CCOc1ccc(NC(=O)CSc2ccc(-c3ccccn3)nn2)cc1	5%	-5%	-27	3%	-2%	-12%
Cc1ccc2nc(N(Cc3cccnc3)C(=O)CCc3ccccc3)sc2c1	.	.	52	12%	-12%	11%
Cc1ccc(-c2nc3sc(CCNS(=O)(=O)c4cc(F)ccc4F)c(C)n3n2)cc1	.	.	?	-16%	2%	5%
Cc1nc2ccc(NC(=O)c3cc(S(=O)(=O)N(C)c4ccccc4)ccc3Cl)cc2s1	-1%	3%	?	?	9%	0%
Cc1ccc(NC(=O)c2ccccc2NS(=O)(=O)c2ccc(Cl)s2)cc1S(=O)(=O)N1CCOCC1	13%	-6%	-82*	?	-4%	-1%
COc1ccccc1-c1c(C(F)(F)F)oc2c(CN3CCCCC3C)c(O)ccc2c1=O (stereo not given)	.	.	-4	-22%	-2%	-2%
CCc1ccc2oc(-c3cc(N)ccc3O)nc2c1	-2%	?	146	25µM*	-21%	-14%
CCCOc1ccc(C2C3=C(Nc4nc(N)[nH]c(=O)c42)c2ccccc2C3=O)cc1 (stereo not given)	4%	-15%	-67*	19%	1%	4%
c1ccc(NC2C(c3ccccc3)=Nc3ccccc3-n3nnnc32)cc1 (stereo not given)	.	.	3	.	.	.
SMILES	FBPA Giardia inh	RE007 growth inh	HCMV antiviral	FMDV antiviral	Tb PYK inh	Sm TGR inh
COCc1c(C(=O)NC2CCOC(C)(C)C2)cnn1-c1nccc(-c2cccs2)n1 (stereo not given)	.	.	.	31%	.	.
CN(CCCNC(=O)Cn1ncc2c([nH]c3ccccc32)c1=O)Cc1ccccc1	.	.	6	-4%	-5%	-22%
Cc1ccc(NC(=O)CCSc2nc(-c3ccc4c(c3)OCO4)cc(C(F)(F)F)n2)cc1	.	.	-12	-9%	2%	9%
ClC(Cl)c1nnc(-c2ccccc2)c(-c2c[nH]c3ccccc23)n1	-6%	.	-86*	-20%	-8%	-13%
CC(=O)NC12CC3CC(C)(C1)CC(NC(C)=O)(C3)C2	-4%	-3%	-69*	12%	1%	7%
COc1ccccc1NC(=S)NC1CCCC1	.	-5%	-24	1%	-5%	.
COc1ccc(CN2CCCC(Cn3cc(C(=O)N4CCCC4)nn3)C2)c(O)c1 (stereo not given)	.	.	.	-12%	.	.
O=C(NCC1CCCCC1)C1(CC2CC(c3cccc(Br)c3)=NO2)CCNCC1 (stereo not given)	4%	3%	-27	0%	-8%	45µM*
O=C(NCCc1csc(-c2cccnc2)n1)c1ccc(Br)o1	-20%	-10%	-24	-8%	-20%	28µM*
O=C(Cn1ncc2c(=O)oc3ccccc3c21)Nc1cc(F)ccc1F	.	.	3	-1%	1%	-3%
O=C(c1cc2ccccc2oc1=O)N(Cc1cccs1)Cc1cccs1	1%	-8%	?	11%	-21%	-1%
COc1ccccc1N1CCN(Cc2cc(COC(C)C)c3cccnc3c2O)CC1	.	.	-85*	-16%	6%	?
Cc1cccc(NC(=O)c2ccc(S(=O)(=O)N3CCC(C)CC3)cc2)n1	.	41%	-77*	32µM*	4%	-22%
COC(=O)CCC(NC(=O)c1cc(-c2ccc3c(c2)OCCO3)oc1C)C(=O)OC (stereo not given)	0%	-15%	20	4%	0%	?
Cc1nc2ccc(N=NN(C)C)cc2[nH]1	-22%	19%	-11	14%	?	20µM*
FC(F)(F)c1ccc(C2[C@H]3CN(Cc4ccc(-c5ccccc5)cc4)[C@H](c4ccccc4)C34CC2(c2ccccc2)C4)cc1 (stereo not given in full)	1%	-13%	17	-6%	4%	50µM*
COc1ccc(C2NCCc3c2[nH]c2ccccc32)cc1COc1ccc(F)cc1 (stereo not given)	-20%	15%	-98*	?	5%	-4%
CN(C)C(=O)c1cccc(-c2cccc(-c3nc(C(=O)NCc4ccccc4)cc4c3[C@@H](CCO)N(S(=O)C(C)(C)C)C4)c2)c1 (stereo not given in full)	.	11%	-61*	-16%	0%	.
COCCNC(=O)C1CCCN(C(=O)c2cc(C)nn2C(C)(C)C)CC1 (stereo not given)	.	5%	-60*	-7%	-4%	.
Cc1ccc(S(=O)(=O)N2CCN(Cc3ccccc3)CC2)cc1	8%	-8%	-60*	-27%	-3%	15%
O=S(=O)(Nc1ccc(Cl)cc1)c1cccc2cccnc12	-5%	6%	-18	55%	-8%	6%
